Data from PubChem BioAssay (NCATS).
Results filed as inconclusive are left out. Where a call stands in place of a potency, no number is given. Calls of active or inactive are those of the source. Calls come from the whole dose curve; as a rule, active = well fitted inhibition curve with a large enough effect; inconclusive = small, poorly fitted or top-dose-only effect; inactive = flat fitted curve, though single readings scatter. Numbered stars: 1 amine (or outer) side, 2 acyl side, 3 side chain; on linkers, the order of the positions; unused ones are H or OH. Bridge positions count the residues as written; N and C are the ends. Square brackets hold non-standard residues; d marks the D form. Peptide text beside a SMILES is read from it. I, II: the chains in the order shown. Actinocin(9to1) = Cc1c2oc3c(C)ccc(C(=O)[*:1])c3nc-2c(C(=O)[*:2])c(N)c1=O; NMeV = CN[C@H](C(=O)O)C(C)C; Sar = CNCC(=O)O

These compounds were tested on MCC-26 (assay: qHTS assay to identify novel small-molecules to repurpose for Merkel cell carcinoma treatment (AID 1296009; note: nearly all actives have a fitted effect of over 60% in size)). Conditions: MCC and control cell lines, CellTiter-Glo viability, 72 h; series mostly up to 46 µM.
Text: MCC is a rare and aggressive neuroendocrine skin cancer with limited treatment options. Approximately 80% of MCCs have the Merkel cell polyomavirus (MCPyV) DNA integrated into the host genome (virus-positive: VP-MCC) and viral oncogenes drive oncogenesis. The remaining MCCs are virus-negative (VN-MCC) and are caused by UV mutagenesis. To identify novel treatments for VP-MCC and/or VN-MCC we screened three VP-MCC cell lines (WAGA, MKL-1, MKL-2), three VN-MCC cell lines (MCC-13, MCC-26, UISO), and four immortalized, non-transformed control cell lines (HaCaT, HEK293T, CRL7250, NIH-3T3) against ~2,400 compounds in the NCGC Pharmaceutical Collection (NPC) and ~1,900 compounds in the Mechanism Interrogation PlatE (MiPE). Using cell viability as a readout (CellTiter-Glo assay) we found both overlapping and distinct drugs that can be repurposed for the treatment of VP-MCC and VN-MCC.
A high-throughput screen was conducted in 1536-well white flat bottom plates (Corning) on a Kalypsys robotic system. Cell lines WAGA, MKL-1, MKL-2, MCC-13, MCC-26, UISO, HaCaT, HEK293T, CRL7250, and NIH-3T3 were screened against 2 small molecule annotated drug libraries NPC and MIPE in dose response (8 and 11 pt. respectively) measuring cell viability after 72 hours of incubation. […] A 1,536 pintool (Kalypsys) was used to transfer 23 nL of compound in DMSO to the 1,536-well assay plates. After 72 hr incubation at 37 degree celsius, 2.5 uL of CellTiter-Glo (Promega) was dispensed into each well using a BiorapTR. Plates were incubated at room temperature for 10 min, transferred to a ViewLux (PerkinElmer) and the luminescence was recorded using an exposure time of 2 seconds. Relative luminescence units (RLUs) were normalized to in-plate controls (no cells as a positive (cytotoxicity) control, DMSO as negative control) and the normalized data was processed using NCATS in-house software.
Potency is the fitted concentration of half-maximal effect.

Row | SMILES | Potency
1 | NC(=O)CC[C@@H]1NC(=O)[C@H](Cc2ccccc2)NC(=O)[C@H](Cc2ccc(O)cc2)NC(=O)CCSSC[C@@H](C(=O)N2CCC[C@H]2C(=O)N[C@@H](CCCN=C(N)N)C(=O)NCC(N)=O)NC(=O)[C@H](CC(N)=O)NC1=O | inactive
2 | N[C@@H](CCC(=O)N[C@@H](CS)C(=O)NCC(=O)O)C(=O)O | inactive
3 | CCCC(=O)O[C@]1(C(=O)CO)CC[C@H]2[C@@H]3CCC4=CC(=O)CC[C@]4(C)[C@H]3[C@@H](O)C[C@@]21C | inactive
4 | CN1CCC[C@@H]1c1cccnc1 | inactive
5 | CC(=O)CC(c1ccc([N+](=O)[O-])cc1)c1c(O)c2ccccc2oc1=O (stereo not given) | inactive
6 | CCN(CC)C(=O)N1CCN(C)CC1 | inactive
7 | CCN(CCCc1ccccc1)CCCc1ccccc1 | inactive
8 | CCCCCC=CCC=CCCCCCCCC(=O)OCC | inactive
9 | CC(=O)Nc1c(I)cc(I)c(C(=O)O)c1I | inactive
10 | CCN(CCCCOC(=O)c1ccc(OC)c(OC)c1)C(C)Cc1ccc(OC)cc1 (stereo not given) | inactive
11 | CC(C)n1nc(-c2cc3cc(O)ccc3[nH]2)c2c(N)ncnc21 | 11.9 µM (active)
12 | CCOc1ccc(Cc2nccc3cc(OCC)c(OCC)cc23)cc1OCC | inactive
13 | CCOC(=O)/C=C(C)/C=C/C=C(C)/C=C/c1c(C)cc(OC)c(C)c1C | inactive
14 | CCOc1ccc2nc3cc(N)ccc3c(N)c2c1 | inactive
15 | CC(C)=CCC1C(=O)N(c2ccccc2)N(c2ccccc2)C1=O | inactive
16 | CC(=O)OCC(=O)[C@@]12N=C(C)O[C@@H]1C[C@H]1[C@@H]3CCC4=CC(=O)C=C[C@]4(C)[C@H]3[C@@H](O)C[C@@]12C | inactive
17 | O=C(OCC(O)CO)c1ccccc1Nc1ccnc2cc(Cl)ccc12 (stereo not given) | inactive
18 | CC(C)(Oc1ccc(Cl)cc1)C(=O)O | inactive
19 | COc1ccc(OC)c(C(O)CNC(=O)CN)c1 (stereo not given) | inactive
20 | CCOC(=O)OC(C)OC1=C(C(=O)Nc2ccccn2)N(C)S(=O)(=O)c2ccccc21 (stereo not given) | inactive

Row | SMILES | Potency
21 | O=C(COc1ccc(Cl)cc1)N1CCN(Cc2ccc3c(c2)OCO3)CC1 | inactive
22 | CCN(CC)CCOC(=O)C(c1ccccc1)C1CCCCC1 (stereo not given) | inactive
23 | OC[C@H]1O[C@H](O[C@]2(CCl)O[C@H](CCl)[C@@H](O)[C@@H]2O)[C@H](O)[C@@H](O)[C@H]1Cl | inactive
24 | O=C1c2ccccc2C(=O)C1c1ccccc1 | inactive
25 | C[C@@H]1C[C@H]2[C@@H]3CCC4=CC(=O)C=C[C@]4(C)[C@@]3(F)[C@@H](O)C[C@]2(C)[C@H]1C(=O)CO | inactive
26 | CCCC(=O)Nc1ccc(OCC(O)CNC(C)C)c(C(C)=O)c1 (stereo not given) | inactive
27 | NC(=O)c1cc[n+](CC2=C(C(=O)[O-])N3C(=O)[C@@H](NC(=O)Cc4cccs4)[C@H]3SC2)cc1 | inactive
28 | CCCCOc1ccc(OCCCN2CCOCC2)cc1 | inactive
29 | Cc1c(N(C)CS(=O)(=O)O)c(=O)n(-c2ccccc2)n1C | inactive
30 | N[C@H](Cc1c[nH]c2ccccc12)C(=O)O | inactive
31 | CC(=O)Oc1ccc(C(c2ccc(OC(C)=O)cc2)c2ccccn2)cc1 | inactive
32 | OC(CCN1CCCCC1)(c1ccccc1)c1ccccc1 | inactive
33 | C[C@@H]1CN(CCCn2c3ccccc3c3ccccc32)C[C@H](C)N1 | inactive
34 | CC/C(=C(/CC)c1ccc(O)cc1)c1ccc(O)cc1 | inactive
35 | CCCCCCc1ccc(O)cc1O | inactive
36 | COc1cc(OC)cc(OC)c1 | inactive
37 | CC(=O)Oc1ccc2c(c1)CC[C@@H]1[C@@H]2CC[C@]2(C)[C@@H](O)CC[C@@H]12 | inactive
38 | Cc1c2oc3c(C)ccc(C(=O)N[C@@H]4C(=O)N[C@H](C(C)C)C(=O)N5CCC[C@H]5C(=O)N(C)CC(=O)N(C)[C@@H](C(C)C)C(=O)O[C@@H]4C)c3nc-2c(C(=O)N[C@@H]2C(=O)N[C@H](C(C)C)C(=O)N3CCC[C@H]3C(=O)N(C)CC(=O)N(C)[C@@H](C(C)C)C(=O)O[C@@H]2C)c(N)c1=O (I: T[dV]P[Sar][NMeV] / II: T[dV]P[Sar][NMeV]; ester I:1-I:C, II:1-II:C; linker I:N-II:N via Actinocin(9to1)) | 0.0211 µM (active)
39 | Cc1cc2c(cc1CC(=O)c1sccc1S(=O)(=O)Nc1onc(C)c1Cl)OCO2 | inactive
40 | CN(C)CCCOc1nn(Cc2ccccc2)c2ccccc12 | inactive
